Values joined by “and” are separate entries in the source; they are usually repeats but may differ in a detail not shown here. Equal values may be shown once. Records with an inconclusive call do not appear. Active and inactive are the calls of the source. Unless noted, calls come from the whole dose curve; as a rule, active = well fitted curve in the direction sought with a large enough effect in the repeat runs; inconclusive = weak or mixed curves; inactive = no such curve, though single readings can be large; an effect the other way counts as inactive or inconclusive.
Assays:
[1] = qHTS assay for small molecule agonists of the p53 signaling pathway - cell viability (AID 651633; calls by dose curve; note: nearly all actives have a fitted effect of over 30% in size; note: potency is the fitted concentration of half-maximal effect)
How it was run: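 p53RE-bla cells were treated with compound for 16 hours at 37 C. Cytotoxicity was then measured as CellTiter-Glo luminescence after 30 min at room temperature.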

[2] = qHTS assay for small molecule disruptors of the mitochondrial membrane potential (AID 720635); note: potency is the fitted concentration of half-maximal effect
How it was run: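 HepG2 cells exposed to compound 1 hr at 37C, then Mito-MPS dye 30 min. Ratio read of aggregate (540/590 nm) versus monomer (490/535 nm) fluorescence.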

[3] = qHTS assay to test for compound auto fluorescence at 590 nm (red) in HepG2 cells (AID 720674)
How it was run: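 Seeding: 2,000 HepG2 cells/well, MEM/10% FBS, overnight 37 C. Dosing: compound vs DMSO. Incubation: 1 hr, 37 C, 5% CO2. Read: fluorescence 540 ex/590 em, Rose Bengal sodium as red reference.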

[4] = qHTS assay to test for compound auto fluorescence at 535 nm (green) in HepG2 cells (AID 720675)
[5] = qHTS assay to test for compound auto fluorescence at 460 nm (blue) in HEK293 cells (AID 720678)
How it was run: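 Auto fluorescence in the blue band was quantified as triamterene equivalency. HEK293 cells were seeded at 2,000/well, dosed after a 4-5 hr attachment, and kept overnight at 37C before the 405/460 nm reading.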

[6] = qHTS assay to test for compound auto fluorescence at 590 nm (red) in HEK293 cells (AID 720679)
How it was run: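 Autofluorescence equivalency to Rose Bengal sodium, 540/590nm, in HEK293 cells exposed overnight to 23 nL compound per well.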

[7] = qHTS assay for small molecules that induce genotoxicity in human embryonic kidney cells expressing luciferase-tagged ATAD5 - cell viability (AID 651634; calls by dose curve; note: nearly all actives have a fitted effect of over 25% in size; note: potency is the fitted concentration of half-maximal effect)
How it was run: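 Cytotoxicity counterscreen in HEK293T cells bearing an ATAD5-luciferase reporter: live-cell protease activity measured by CellTiter-Fluor fluorescence after 15.5 hr compound exposure.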

[8] = qHTS assay for small molecule disruptors of the mitochondrial membrane potential - cell viability (AID 720634; calls by dose curve; note: nearly all actives have a fitted effect of over 20% in size; note: potency is the fitted concentration of half-maximal effect)
How it was run: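 After overnight attachment at 37 C, HepG2 cells received compound or DMSO vehicle for 1 hr. Viability is then taken from ATP-driven luminescence following a 30 min room-temperature CellTiter-Glo step.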
% is set by controls: 0 for no effect and ±100 for the full control effect.

O=C1C=CC(=O)N1c1ccccc1
active: Potency [1] 48.6 µM | Potency [2] 48.6 µM
inactive: Potency [3] | Potency [4] | Potency [5] | Potency [6]

C[C@@H]1CC[C@H]2C(C)(C)[C@H]3C[C@@]12CC[C@@]3(C)O
active: Potency [2] 61 µM
inactive: Potency [1] | Potency [7] | Potency [3] | Potency [4] | Potency [5] | Potency [6]

CC(C)(C)c1cc(/C=C2\SC(=N)NC2=O)cc(C(C)(C)C)c1O
inactive: Potency [8] | Potency [3] | Potency [4] | Potency [6]
active: Potency [1] 68.6 µM | Potency [2] 12.2 µM

O=C(O)CCn1c2c(c3ccccc31)C[C@H](NS(=O)(=O)c1ccc(F)cc1)CC2
inactive: Potency [8] | Potency [2] | Potency [3] | Potency [4] | Potency [5] | Potency [6]

CC(=O)OC(OC(C)=O)c1ccc([N+](=O)[O-])o1
active: Potency [2] 31.2 µM
inactive: Potency [3] | Potency [4] | Potency [5] | Potency [6]

Clc1ccc(C(Cn2ccnc2)OCc2ccsc2Cl)c(Cl)c1 (configuration not stated)
inactive: Potency [3] | Potency [4] | Potency [5] | Potency [6]

Nc1cc(Cl)c([N+](=O)[O-])cc1O
active: Potency [2] 19.2 µM
inactive: Potency [1] | Potency [8] | Potency [3] | Potency [4] | Potency [5] | Potency [6]

CSc1c(Cl)c(Cl)c(Cl)c(Cl)c1Cl
inactive: Potency [3] | Potency [4] | Potency [6]

SCCCCCCCCS
inactive: Potency [1] | Potency [3] | Potency [4] | Potency [5] | Potency [6]

O=C1NC2CCCCN2C12CCN(CCCN1c3ccccc3CCc3ccc(Cl)cc31)CC2 (configuration not stated)
inactive: Potency [1] | Potency [8] | Potency [2] | Potency [3] | Potency [4] | Potency [5] | Potency [6]

CCCCCCC(C)Nc1ccc(Nc2ccccc2)cc1 (configuration not stated)
inactive: Potency [7] | Potency [3] | Potency [4] | Potency [5] | Potency [6]
active: Potency [1] 54.5 µM | Potency [2] 30.6 µM

CN(Cc1cc(Br)cc(Br)c1N)C1CCCCC1
inactive: Potency [7] | Potency [3] | Potency [4] | Potency [5] | Potency [6]
active: Potency [1] 29.8 µM | Potency [2] 26.6 µM

Clc1ccccc1CN1CCc2sccc2C1
inactive: Potency [8] | Potency [3] | Potency [4] | Potency [5] | Potency [6]
active: Potency [2] 26.6 µM

CN(C)c1ccc(N=Nc2ccccc2C(=O)O)cc1
inactive: Potency [8] | Potency [3] | Potency [4] | Potency [5] | Potency [6]

C=CC(=O)OCC(O)COc1ccccc1 (configuration not stated)
active: Potency [1] 54.5 µM
inactive: Potency [8] | Potency [3] | Potency [4] | Potency [5] | Potency [6]

C[C@H]1O[C@@H](O[C@H]2[C@@H](O)C[C@H](O[C@H]3[C@@H](O)C[C@H](O[C@H]4CC[C@@]5(C)[C@H](CC[C@@H]6[C@@H]5C[C@@H](O)[C@]5(C)[C@@H](C7=CC(=O)OC7)CC[C@]65O)C4)O[C@@H]3C)O[C@@H]2C)C[C@H](O)[C@@H]1O
inactive: Potency [3] | Potency [4] | Potency [5] | Potency [6]
active: Potency [1] 94.4 nM and 13.7 nM and 30.3 nM | Potency [7] 168 nM and 48.6 nM and 42.8 nM | Potency [2] 298 nM and 1.37 µM and 604 nM

CC1=C(/C=C/C(C)=C/C=C/C(C)=C\C=O)C(C)(C)CCC1
inactive: Potency [3] | Potency [4] | Potency [6]
active: Potency [2] 57.9 µM

Cc1c(-c2ccc(O)cc2)n(Cc2ccc(OCCN3CCCCCC3)cc2)c2ccc(O)cc12
active: Potency [2] 10.6 µM
inactive: Potency [8] | Potency [3] | Potency [4] | Potency [6]

COCC(=O)O[C@]1(CCN(C)CCCc2nc3ccccc3[nH]2)CCc2cc(F)ccc2[C@@H]1C(C)C
inactive: Potency [3] | Potency [4] | Potency [5] | Potency [6]
active: Potency [1] 11.9 µM | Potency [8] 26.6 µM | Potency [2] 3.35 µM

COC(=O)C1=C(C)NC(C)=C(C(=O)OCCCN2CCC(c3ccccc3)(c3ccccc3)CC2)C1c1cccc([N+](=O)[O-])c1 (configuration not stated)
inactive: Potency [8] | Potency [3] | Potency [4] | Potency [6]
active: Potency [1] 26.6 µM | Potency [7] 23.7 µM

CN1[C@@H]2CC[C@@H]1CC(OC(=O)C(CO)c1ccccc1)C2 (some centres not stated)
inactive: Potency [8] | Potency [2] | Potency [3] | Potency [4] | Potency [5] | Potency [6]

CN1CCN(C2Cc3ccccc3Sc3ccc(Cl)cc32)CC1 (configuration not stated)
active: Potency [1] 29.8 µM
inactive: Potency [8] | Potency [3] | Potency [4] | Potency [5] | Potency [6]

Oc1ccc(-c2ccc(O)cc2)cc1
active: Potency [2] 43.5 µM
inactive: Potency [7] | Potency [3] | Potency [4] | Potency [6]

CN(C)CCCN1c2ccccc2CCc2ccccc21
inactive: Potency [8] | Potency [3] | Potency [4] | Potency [6]

CNCC[C@H](Oc1cccc2ccccc12)c1cccs1
inactive: Potency [3] | Potency [4] | Potency [6]
active: Potency [2] 13.3 µM

S=C(SSSSSSC(=S)N1CCCCC1)N1CCCCC1
inactive: Potency [1] | fluorescence, relative to Rose Bengal [3] -0.0183% [at 18.6 µM] | fluorescence, % of fluorescein control [4] -0.0182% [at 18.6 µM] | fluorescence, % of triamterene [5] 0.0298% [at 18.6 µM] | fluorescence, % of fluorescent control [6] 0.199% [at 18.6 µM]

CC(C)(C)C1=CC(=O)C=C(C(C)(C)C)C1=O
active: Potency [7] 30.6 µM | Potency [8] 61.1 µM | Potency [2] 7.7 µM
inactive: Potency [3] | Potency [4] | Potency [5] | Potency [6]

Cc1occc1SSc1ccoc1C
inactive: Potency [1] | Potency [8] | Potency [2] | Potency [3] | Potency [4] | Potency [5] | Potency [6]

CCN(CC)CCOc1ccc(C(O)(Cc2ccc(Cl)cc2)c2ccc(C)cc2)cc1 (configuration not stated)
active: Potency [1] 29.8 µM
inactive: Potency [3] | Potency [4] | Potency [5] | Potency [6]

Cc1cc(Nc2ccc(O)cc2)ccc1N
active: Potency [2] 6.82 µM
inactive: Potency [1] | Potency [3] | Potency [4] | Potency [5] | Potency [6]

C/C=C/C=N/NC(=O)c1ccncc1
inactive: Potency [1] | Potency [8] | Potency [2] | Potency [3] | Potency [4] | Potency [5] | Potency [6]

C[C@@]12C(=O)OC(=O)[C@]1(C)C1CCC2O1
inactive: Potency [8] | fluorescence, relative to Rose Bengal [3] 0.463% [at 18.6 µM] | fluorescence, % of fluorescein control [4] -0.0054% [at 18.6 µM] | fluorescence, % of triamterene [5] -0.421% [at 18.6 µM] | fluorescence, % of fluorescent control [6] -0.0987% [at 18.6 µM]
active: Potency [7] 3.59 µM | Potency [2] 0.101 µM

Cc1cc2c(C(C)C)c(O)c(O)c(C=O)c2c(O)c1-c1c(C)cc2c(C(C)C)c(O)c(O)c(C=O)c2c1O
active: Potency [1] 8.41 µM | Potency [2] 11.9 µM
inactive: Potency [3] | Potency [4] | Potency [5] | Potency [6]

CCCCOc1ccc(C(=O)CCN2CCCCC2)cc1
inactive: Potency [7] | Potency [2] | fluorescence, relative to Rose Bengal [3] 0.0479% [at 18.6 µM] | fluorescence, % of fluorescein control [4] 0.0117% [at 18.6 µM] | fluorescence, % of triamterene [5] 0.101% [at 18.6 µM] | fluorescence, % of fluorescent control [6] -0.0275% [at 18.6 µM]

— PubChem BioAssay (Tox21)
